An excerpt weighted towards active compounds, which were near 5.4% of everything screened.
PP1 inh – PP1-alpha phosphatase inhibitors, primary screen, counter-screen for PP5 inhibitor project, biochemical, fluorescence, OMFP substrate, single point; purified PP1alpha; inhibition, % at 6.7 µM; 0.9% of 320,000 active;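 active = inhibition above the mean inhibition of all tested compounds plus 3 SD, computed separately for each screening campaign, cut at about 15% in these data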
Target sequence (P62136 whole entry, looked up): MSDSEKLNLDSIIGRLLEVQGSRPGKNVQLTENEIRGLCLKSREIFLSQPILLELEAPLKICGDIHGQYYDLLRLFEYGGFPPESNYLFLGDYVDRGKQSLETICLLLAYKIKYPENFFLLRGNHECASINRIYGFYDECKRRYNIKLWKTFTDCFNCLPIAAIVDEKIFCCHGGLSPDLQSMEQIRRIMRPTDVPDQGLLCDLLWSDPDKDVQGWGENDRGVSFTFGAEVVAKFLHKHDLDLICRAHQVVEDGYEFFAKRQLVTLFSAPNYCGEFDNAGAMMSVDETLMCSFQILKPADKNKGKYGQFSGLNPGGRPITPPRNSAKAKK
Calb FLC – C. albicans growth inhibition with fluconazole, primary screen, CaCi-2 strain, Alamar Blue fluorescence | 0.57% of 300,000 active | growth inhibition, % (no concentration beside the values) | AID 1979, 2009 | C. albicans CaCi-2 (fluconazole-resistant clinical isolate) + fluconazole, 48 h;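 active = growth inhibition above about 58% in most replicates, limit read from the data, passing the limit was not always enough; inconclusive = exactly half the replicates above a set limit; inactive = most replicates below a set limit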;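 note: all wells also contain fluconazole at 8 µg/ml as a sub-toxic cotreatment; 0% = median of DMSO wells and 100% = median of geldanamycin control wells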
CSC inhib – cancer stem cell viability inhibitors, primary screen, luminescence | inhibition, % at 7.5 µM | 1.1% of 300,000 active | AID 2717, 2010 | cancer stem cell-like cells viability; in the data active = inhibition above about 75%; inconclusive = no clear call, values can overlap the other calls; tested in HMLE shEcad cells
ALR H2O2 inh – inhibitors of human ALR sulfhydryl oxidase, primary screen, biochemical, H2O2 detection, HRP-luminol luminescence, single point; purified ALR, DTT oxidation; inhibition, % (test concentration not listed); 3.8% of 290,000 active; FAD-linked sulfhydryl oxidase ALR (Homo sapiens), P55789;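 active = mean replicate inhibition above about 79%, with every replicate also reaching it, limit read from the data; inconclusive = only one of the two criteria met; inactive = mean below limit and not every replicate reaching it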
Target sequence (P55789 whole entry, looked up): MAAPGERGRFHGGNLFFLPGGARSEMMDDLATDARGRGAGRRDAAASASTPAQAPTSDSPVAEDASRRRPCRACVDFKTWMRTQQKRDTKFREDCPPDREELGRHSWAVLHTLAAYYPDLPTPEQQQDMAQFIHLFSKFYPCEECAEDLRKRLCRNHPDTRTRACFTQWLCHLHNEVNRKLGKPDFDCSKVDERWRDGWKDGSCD
PP5 inh – PP5 phosphatase inhibitors, primary screen, biochemical, fluorescence; purified PP5c, OMFP substrate fluorescence; inhibition, % at 6.7 µM; 0.18% of 320,000 active; AID 1987, 2009;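 active = inhibition above the campaign's mean inhibition across all tested compounds plus 3 SD, cut at about 9.5% in these data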;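 note: 0% = DMSO only and 100% = 100 µM cantharidin control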
PP1 inh confirm – PP1 phosphatase inhibitors, confirmation, biochemical, fluorescence, OMFP substrate, triplicate; inhibition, % at 6.7 µM; purified PP1alpha; shares compounds with PP1 inh; 52% of 1,900 active;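 active = mean PP1 inhibition above a set limit taken from the earlier primary screen, cut at about 15% in these data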
PP5 inh counter – PP5 phosphatase inhibition by PP1 hits, confirmation, counter-screen for PP1 inhibitor project, biochemical, fluorescence, triplicate | shares compounds with PP1 inh | inhibition, % at 6.7 µM | purified PP5c, OMFP fluorescence | 4% of 1,900 active;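 active = mean PP5 inhibition over triplicate wells above about 9.5% taken from the earlier PP1 screen, limit read from the data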
Active calls of the source: *; ? = inconclusive; nt = no result given.

SMILES	PP1 inh	Calb FLC	CSC inhib	ALR H2O2 inh	PP5 inh	PP1 inh confirm	PP5 inh counter
Cc1cccc(-n2cc[nH]c2=S)c1C	-2	16	-5	nt	0	nt	nt
O=C(CN1CCOCC1)c1c[nH]c2ccccc12	-1	9	-7	2	-1	nt	nt
COc1cccc(C(=O)Nc2nc(-c3ccccc3)c(-c3ccccc3)o2)c1	0	-13	20	0	0	nt	nt
C#CCOCCOCCOCCNc1nc(N2CCN(C(=O)CCCCCCCCCCNC(=O)Cn3cc(C[C@@H](C)O)nn3)CC2)nc(N2CCN(C(=O)CCCCCCCCCCNC(=O)[C@@H]([C@H](C)CC)n3cc(CCCCCN)nn3)CC2)n1	55*	nt	124*	-13	5	44*	4
Cc1ccnc(NC(=O)c2ccc(S(=O)(=O)NCc3ccco3)cc2)c1	-1	-1	-13	-6	-1	nt	nt
CCOc1cccc(/C=N/Nc2ccc(S(=O)(=O)N(CC)CC)cn2)c1O	31*	26	117*	nt	-1	33*	-2
O=[N+]([O-])c1cc(Br)c(O)c(/C=N/Nc2nnnn2-c2cccc3ccccc23)c1	21*	69	51	15	8	23*	-4
CCn1c(CSc2nc3ccccc3s2)nnc1SCC(=O)c1ccc(Cl)cc1	22*	11	0	12	-1	4	1
CCN(CC)CCOC(=O)c1ccc(N/C=C(/C#N)c2nc(-c3ccc(OC)c(OC)c3)cs2)cc1	66*	15	2	0	2	35*	-1
Cc1cc(N2C(=O)C(O)=C(C(=O)c3ccco3)C2c2cccc(Oc3ccccc3)c2)no1 (stereo not drawn)	25*	52	21	94*	0	26*	2
N=C(N)c1ccc(O)cc1	-1	-8	0	-24	1	nt	nt
Cc1noc(C)c1COC(=O)COc1ccc2c(C)cc(=O)oc2c1	19*	-10	-9	nt	1	17*	-4
Cc1ccc(N(C(=O)CNC(=O)c2ccco2)C(C(=O)NC2CCCCC2)c2cccnc2)cc1C (stereo not drawn)	1	2	-1	2	0	nt	nt
O=C1Cc2cc(S(=O)(=O)Nc3cccc([N+](=O)[O-])c3)cc3c2N1CCC3	2	-13	-2	nt	2	nt	nt
S=C(NCCCCNC(=S)NCc1ccccc1)NCc1ccccc1	0	-7	-5	-9	2	nt	nt
CC1(C)Cc2c(sc3c2c(=N)n(Cc2ccco2)c(=O)n3CC(=O)Nc2cccc(Cl)c2)CO1	20*	2	6	-7	6	6	3
Cc1cccc(N2C(=O)C(O)=C(C(=O)c3cccs3)C2c2ccc(F)cc2)n1 (stereo not drawn)	7	?	3	4	2	nt	nt
Cc1c(C(=O)OCC(=O)Nc2ccccc2OC(F)F)cccc1[N+](=O)[O-]	23*	-6	5	1	2	0	-2
CCN1CCN(C(c2cccs2)C(C)NC(=O)c2ccccc2)CC1 (stereo not drawn)	-1	1	-3	7	4	nt	nt
O=C(/C=C/c1ccc(F)cc1)NC(=S)NNC(=O)[C@H]1C[C@@H]1c1ccccc1	18*	nt	-5	-5	3	7	-3
Cc1ccccc1/C=C/c1nc2ccccc2c(=O)[nH]1	20*	-4	65	nt	0	18*	-2
O=C(C1CCCN1S(=O)(=O)c1cccc2nsnc12)N1CCCCC1 (stereo not drawn)	-4	16	-14	-17	-1	nt	nt
Cc1ccc(-c2noc(CCC(=O)NCC3CCN(Cc4cccc(C)c4)CC3)n2)cc1	-2	-11	-4	-5	1	nt	nt
Cc1sc2nc(CSCC(=O)Nc3ccc(C(F)(F)F)cc3)[nH]c(=O)c2c1C	0	nt	nt	nt	3	nt	nt
Cc1cc(C)c2nc(NNC(=O)c3ccc(S(=O)(=O)N4CCCC(C)C4)cc3)sc2c1 (stereo not drawn)	21*	12	119*	14	4	24*	3
SMILES	PP1 inh	Calb FLC	CSC inhib	ALR H2O2 inh	PP5 inh	PP1 inh confirm	PP5 inh counter
O=C(c1ccccc1)c1cc2ccccc2o1	-3	-11	-8	-4	4	nt	nt
NC(=O)CC(NC(=O)Cc1ccc(Br)cc1)c1ccc(NCCc2cccc(F)c2)c([N+](=O)[O-])c1 (stereo not drawn)	18*	-10	-10	-2	1	23*	-4
CC(C)CN(C(=O)COC(=O)CCCc1nc2ccccc2s1)c1c(N)n(Cc2ccccc2)c(=O)[nH]c1=O	2	2	-16	0	0	nt	nt
CC1CN(c2ccc([N+](=O)[O-])c(NCCOc3ccccc3)c2)CCN1 (stereo not drawn)	3	-6	68	-1	0	nt	nt
Cn1c(=O)cc(SCC(=O)NCc2ccco2)c2ccccc21	3	10	-1	11	3	nt	nt
c1ccc(-c2nc(NCc3ccco3)c3ccccc3n2)nc1	26*	-21	-6	6	1	24*	-2
CCc1nnc(NC(=O)c2ccc(S(=O)(=O)N(CC(C)C)CC(C)C)cc2)o1	25*	nt	nt	59	1	30*	-2
COc1ccc(/C=N/Nc2cc(C)nc(-n3nc(C)cc3C)n2)cc1	39*	-6	19	1	7	50*	0
Cc1ccc(-n2nnnc2SCc2ccc(C(=O)O)cc2)cc1C	0	-9	-1	-7	5	nt	nt
Cc1ccc(NC(=O)c2cc(-c3ccco3)nc3ccccc23)cc1S(=O)(=O)N1CCOCC1	23*	0	-7	-16	1	24*	3
CCOC(=O)Cc1csc(NC(=O)Nc2ccc(Cl)cc2)n1	0	-6	nt	8	5	nt	nt
O=C(/C=C/c1ccc(Br)cc1)c1ccc(NC(=O)c2ccco2)cc1	22*	-6	48	3	1	22*	1
N#Cc1ccc(-c2ccco2)nc1SCC(=O)c1ccc(Cl)cc1	26*	2	1	?	1	7	-3
CC(=O)Nc1ccc(/C=N/Nc2nc3ccccc3s2)cc1	nt	1	nt	nt	nt	nt	nt
[O-]/[N+](=C\c1ccccc1)[C@@H]1CCCC[C@@H]1/[N+]([O-])=C/c1ccccc1	-2	8	-9	14	-3	nt	nt
COc1ccc(-c2ccnc3nc(-n4cccc4)nn23)cc1	19*	32	11	10	0	19*	-5
Cc1[nH]c2ccccc2c1C(=O)C(C)OC(=O)C1CCC1 (stereo not drawn)	28*	14	nt	-6	5	0	-1
O=C(Nc1cccnc1)Nc1ccccn1	-2	-1	-5	1	0	nt	nt

Compound activity from PubChem BioAssay.
